Experimental findings from PubChem BioAssay (EPA / NIEHS) are described below.

A short description of assay [1]: ACEA_ER_80hr: ACEA Biosciences xCELLigence Real-Time Cell Analysis on Estrogen Receptor Agonism for Proliferation (AID 2282667; active = hit-call score of the fitted dose curve at least 0.9, where 1 is the maximum). Conditions: T47D proliferation, impedance (xCELLigence), 80 h. In short, it runs like this:
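Impedance readout (RT-CES) of T47D proliferation at 80 h post-dose; gain of signal vs DMSO baseline. Compounds: 8 conc, 1:4 serial, top 100 uM final, ≤0.5% DMSO; biological duplicate.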

Assay [2] is described as follows: ATG_CRE_CIS: Attagene CIS-FACTORIAL HepG2 Assay for human cAMP Responsive Element (CRE) binding protein 3 (AID 2282926). The note with it: HepG2 CRE cis-reporter, Attagene multiplexed mRNA; actives raise or lower the signal. In short, it runs like this: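 Readout: fluorescently labelled reporter transcripts resolved by capillary electrophoresis after RT-PCR, taken 24 h post-dosing in transfected HepG2. Endogenous transcription factor activity drives each cis-element reporter; gain or loss of signal fitted relative to DMSO control.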

Assay [3] can be described thus: ATG_CMV_CIS: Attagene CIS-FACTORIAL HepG2 Assay for human CMV (Internal Marker) (AID 2282928).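 Note: endpoint acts as a background internal control marker rather than a target.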 The note with it: HepG2 CMV promoter reporter, transcription factor profiling; actives raise or lower the signal. In short, it runs like this: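 Fluorescence intensity of RT-PCR-derived reporter fragments, resolved by capillary electrophoresis, gives the signal. HepG2 liver cells bearing transfected cis-element reporters were treated 24 h; activity in either direction was fit relative to DMSO-treated controls.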

Assay [4] is described as follows: ATG_DR4_LXR_CIS: Attagene CIS-FACTORIAL HepG2 Assay for human Liver X Receptor (LXR), DR4 submotif (AID 2282929). Conditions: HepG2 Attagene DR4 cis-reporter, mRNA transcription; actives raise or lower the signal. The essentials:
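HepG2, transient MRTU transfection, cis-element (DR4) promoter; 24 h compound exposure; total RNA → oligo(dT) RT → PCR → 6-FAM primer extension → HpaI cut → CE. Gain/loss vs DMSO, bidirectional fit.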

Assay [5] addresses Aryl hydrocarbon receptor (Homo sapiens) (UniProt P35869). Put plainly: ATG_Ahr_CIS: Attagene CIS-FACTORIAL HepG2 Assay for human Aryl Hydrocarbon Receptor (Ahr) (AID 2282930). Conditions: HepG2 AhR cis-factorial reporter transcription; actives raise or lower the signal. In short, it runs like this: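 Reporter mRNA levels, quantified by RT-PCR and fluorescent capillary electrophoresis, reflect endogenous AhR transcriptional activity in HepG2 cells carrying transfected cis-promoter reporter constructs. Readout at 24 h post-dose; gain or loss fitted against DMSO baseline.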

Assay [6] is described as follows: ATG_AP_1_CIS: Attagene CIS-FACTORIAL HepG2 Assay for human Activator Protein 1 (AP-1) (AID 2282931). The note with it: HepG2 Attagene cis-factorial AP-1 reporter mRNA; actives raise or lower the signal. The essentials: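 Transient MRTU transfection of HepG2 → 24 h chemical treatment → RNA isolation, RT-PCR, 6-FAM labelling, HpaI digest → capillary electrophoresis. Fit: bidirectional, DMSO negative control.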

A short description of assay [7]: ATG_AP_2_CIS: Attagene CIS-FACTORIAL HepG2 Assay for human Activator Protein 2 (AP-2) (AID 2282932). The note with it: HepG2 AP-2 cis-reporter, Attagene transcription factor profiling; actives raise or lower the signal. In short, it runs like this:
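Transiently transfected HepG2 cells are exposed to chemical for 24 h. Reporter transcripts are then measured as fluorescence following RT-PCR and capillary separation, and gain- or loss-of-signal is fitted relative to DMSO.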

Assay [8] in a line: ATG_BRE_CIS: Attagene CIS-FACTORIAL HepG2 Assay for human Bone Morphogenetic Protein (BMP) Response Element (BRE) (AID 2282933). Conditions: HepG2 BMP response element reporter, Attagene transcription factor profiling; actives raise or lower the signal. The essentials:
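After a 24 h chemical treatment, transiently transfected HepG2 cells were lysed for RNA; reporter transcripts were quantified by fluorescent RT-PCR and capillary electrophoresis, normalised to DMSO.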

In assay [9] the target is Retinoic acid receptor alpha (Homo sapiens) (UniProt P10276). Put plainly: ATG_DR5_RAR_CIS: Attagene CIS-FACTORIAL HepG2 Assay for human Retinoic Acid Receptor Alpha (RARE), DR5 submotif (AID 2282934).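 For AC50: reporter responds to endogenous RAR alpha beta and gamma in HepG2 not RARA alone.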 Conditions: HepG2 Attagene cis-factorial RARE DR5 reporter, mRNA; actives raise or lower the signal. In short, it runs like this:
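Reporter transcripts from a DR5-regulated unit, measured via RT-PCR plus capillary electrophoresis, reflect endogenous RAR activity in transiently transfected human HepG2 liver cells. Exposure lasted 24 h; gain or loss of signal scored against DMSO.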

The target of assay [10] is CCAAT/enhancer-binding protein beta (Homo sapiens) (UniProt P17676). Put plainly: ATG_C_EBP_CIS: Attagene CIS-FACTORIAL HepG2 Assay for human CCAAT/Enhancer Binding Protein (C/EBP) beta (AID 2282927). The note with it: HepG2 Attagene cis-factorial transcription factor reporter; actives raise or lower the signal. In short, it runs like this: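 Endogenous C/EBPb-driven reporter transcripts measured in transfected human HepG2 cells at 24 h via RT-PCR and capillary electrophoresis of labelled fragments. Activity fitted in both directions relative to DMSO baseline.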
Chain of CCAAT/enhancer-binding protein beta (Homo sapiens) (P17676 whole entry, looked up, the tested form may be a part): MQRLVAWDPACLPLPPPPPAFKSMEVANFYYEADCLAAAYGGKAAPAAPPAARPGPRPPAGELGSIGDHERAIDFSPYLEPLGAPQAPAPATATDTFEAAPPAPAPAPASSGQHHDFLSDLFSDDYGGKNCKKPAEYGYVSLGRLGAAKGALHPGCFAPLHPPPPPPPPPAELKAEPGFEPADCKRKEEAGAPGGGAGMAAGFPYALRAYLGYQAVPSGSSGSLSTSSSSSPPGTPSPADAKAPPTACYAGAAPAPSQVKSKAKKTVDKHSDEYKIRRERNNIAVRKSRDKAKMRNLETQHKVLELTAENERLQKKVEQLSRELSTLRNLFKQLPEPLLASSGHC

Records with an inconclusive call do not appear. The source made the active and inactive calls. Rule for the calls, unless noted: active = hit-call score of the fitted dose curve at least 0.9, where 1 is the maximum; inactive = score below 0.9.

Chain of Aryl hydrocarbon receptor (Homo sapiens) (P35869 whole entry, looked up): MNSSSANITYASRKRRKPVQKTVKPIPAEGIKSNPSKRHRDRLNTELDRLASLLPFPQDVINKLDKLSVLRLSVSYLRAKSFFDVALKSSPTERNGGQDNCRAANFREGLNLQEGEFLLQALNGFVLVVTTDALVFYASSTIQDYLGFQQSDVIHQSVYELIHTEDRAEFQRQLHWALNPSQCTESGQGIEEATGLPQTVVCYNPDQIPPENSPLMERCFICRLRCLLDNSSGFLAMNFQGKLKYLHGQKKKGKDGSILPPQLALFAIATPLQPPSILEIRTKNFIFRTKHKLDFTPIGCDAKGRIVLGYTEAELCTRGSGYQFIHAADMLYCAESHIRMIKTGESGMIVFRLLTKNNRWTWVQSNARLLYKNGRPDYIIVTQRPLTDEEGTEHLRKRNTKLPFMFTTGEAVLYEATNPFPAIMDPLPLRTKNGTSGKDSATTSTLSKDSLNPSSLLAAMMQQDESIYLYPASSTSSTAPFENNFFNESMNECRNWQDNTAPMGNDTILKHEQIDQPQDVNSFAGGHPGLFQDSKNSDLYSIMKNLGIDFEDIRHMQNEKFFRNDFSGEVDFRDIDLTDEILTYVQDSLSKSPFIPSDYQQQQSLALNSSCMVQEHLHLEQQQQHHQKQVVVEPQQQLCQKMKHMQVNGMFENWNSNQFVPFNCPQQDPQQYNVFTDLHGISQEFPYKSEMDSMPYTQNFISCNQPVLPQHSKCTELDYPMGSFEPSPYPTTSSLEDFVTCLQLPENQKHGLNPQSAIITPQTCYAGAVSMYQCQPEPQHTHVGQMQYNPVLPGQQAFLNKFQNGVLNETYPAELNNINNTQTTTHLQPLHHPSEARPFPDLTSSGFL
Chain of Retinoic acid receptor alpha (Homo sapiens) (P10276 whole entry, looked up): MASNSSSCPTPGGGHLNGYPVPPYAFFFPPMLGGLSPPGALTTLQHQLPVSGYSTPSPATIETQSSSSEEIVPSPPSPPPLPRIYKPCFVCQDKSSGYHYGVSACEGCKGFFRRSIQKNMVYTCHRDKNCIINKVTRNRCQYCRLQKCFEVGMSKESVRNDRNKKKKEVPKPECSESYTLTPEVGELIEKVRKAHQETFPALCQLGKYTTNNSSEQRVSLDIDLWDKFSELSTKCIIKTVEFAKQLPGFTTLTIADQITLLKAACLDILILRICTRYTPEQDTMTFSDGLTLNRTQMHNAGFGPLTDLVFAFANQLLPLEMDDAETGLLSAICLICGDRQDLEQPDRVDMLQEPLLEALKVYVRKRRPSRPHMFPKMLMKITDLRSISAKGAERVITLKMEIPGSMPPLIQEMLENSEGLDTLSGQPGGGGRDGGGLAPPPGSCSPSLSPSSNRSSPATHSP

A word on the AC50: it is the concentration giving half of the maximal activity seen. On to `O=C(Nc1ccccc1)c1cc(Cl)ccc1O`, for which the molecule was called inactive in assay [1], in assay [3], in assay [4] and in assay [7]. For the same molecule, the AC50 in [2] is 3.19 µM (active); in [5], 3.62 µM (active); in assay [6], 2.84 µM (active); in assay [8], 3.15 µM (active); in [9], 4.11 µM (active).

`O=C1c2ccccc2C(=O)c2cc(S(=O)(=O)O)ccc21`: the outcome in [1], in assay [2], in assay [3], in [4], in assay [6] and in [7] was inactive. Besides, the call in [8] and in [9] was inactive.

Regarding `CCCCCCO`, the call in assay [1], in [2], in assay [3], in [4], in assay [5] and in assay [6] was inactive. Also, the result in [7], in assay [8] and in assay [9] was inactive.

As for `CC1=NN(c2ccc(S(=O)(=O)O)cc2)C(=O)C1N=Nc1ccccc1` (stereo not given), the outcome in [1], in assay [2], in [3], in assay [4], in assay [7] and in assay [8] was inactive. In addition, the molecule was classed as inactive in [9].

Regarding `NC(=O)Nc1ccccc1`, the molecule was called inactive in assay [1], in [2], in assay [3], in [5], in assay [6] and in [7]. Further, the molecule was called inactive in [8].

For `C=CCCCCCCCCO`, the call in [1], in [2], in assay [3], in [4], in [7] and in assay [8] was inactive. Moreover, the AC50 in assay [5] was 29.3 µM (active).

Regarding `CCCCCCCC(=O)OCC(COC(=O)CCCCCCC)OC(=O)CCCCCCC`, the call in assay [1], in assay [2], in assay [3], in assay [4], in assay [5] and in [6] was inactive. The molecule was classed as inactive in [7], in assay [8] and in assay [9].

With `CCCCOCCOCCOC(C)=O`, the molecule was classed as inactive in assay [1], in assay [2], in assay [3], in assay [4], in [5] and in [6]. In addition, the molecule was called inactive in assay [7], in assay [8] and in assay [9].

In the case of `CCCc1ccc(O)c(OC)c1`, the molecule was called inactive in assay [1], in [2], in assay [3], in [5], in assay [6] and in [7]. Further, the molecule was called inactive in assay [8] and in assay [9]. In addition, the concentration at half-maximal activity (AC50) in assay [4] is 33.8 µM (active).

With `C1CNCCN1`, the molecule was called inactive in assay [1], in [2], in assay [3], in [4], in assay [5] and in assay [6]. Further, the call in [7], in assay [8] and in [9] was inactive.

With `Cc1noc(NS(=O)(=O)c2ccc(N)cc2)c1C`, the result in [1], in assay [2], in assay [3], in [4], in [5] and in assay [6] was inactive. The molecule was called inactive in assay [7], in [8] and in [9].

As for `O=C(OCc1ccccc1)c1ccc(O)cc1`, the AC50 in [1] is 10.5 µM (active); in assay [8], 123 µM (active). Moreover, the outcome in [2], in assay [3], in [5], in [6], in assay [7] and in assay [9] was inactive.

For the molecule `CCCCOC(=O)C(C)CC` (stereo not given), the call in assay [2], in [10], in assay [3], in assay [4], in [5] and in assay [6] was inactive. For the same molecule, the outcome in assay [7] and in [8] was inactive.

For `C=C(C)C1CC=C(C)CC1` (stereo not given), the molecule was called inactive in assay [1], in assay [2], in assay [3], in assay [5], in assay [6] and in assay [7]. Further, in [8], the call was inactive.

On to `CC(C)(CO)COC(=O)C(C)(C)CO`, for which the result in assay [1], in [2], in assay [3], in [4], in assay [5] and in assay [7] was inactive. Further, the molecule was called inactive in assay [8] and in [9].

Turning to `Cn1ccnc1`, the result in [1], in [2], in assay [3], in [5], in assay [7] and in assay [8] was inactive. Also, the outcome in [9] was inactive.

Regarding `CCOC(=O)c1ccccc1C`, the outcome in assay [1], in assay [2], in [3], in assay [4], in [5] and in assay [6] was inactive. For the same molecule, the result in assay [7], in [8] and in assay [9] was inactive.

Take `Cc1c(C(=O)c2c[nH]n(C)c2=O)ccc(S(C)(=O)=O)c1C1=NOCC1`: the molecule was classed as inactive in assay [2], in [10], in assay [3], in assay [6], in assay [7] and in assay [8]. Also, the molecule was classed as inactive in assay [9].

With `Cc1c(O)cccc1O`, the molecule was classed as inactive in assay [2], in [3], in assay [4], in assay [6], in assay [7] and in assay [8]. The call in [9] was inactive. In [5], the AC50 is 37.8 µM (active).

With `CCCCOCCOC(=O)COc1ccc(Cl)cc1Cl`, the result in assay [2], in assay [10], in assay [3], in [5], in [6] and in assay [7] was inactive. The result in assay [8] and in [9] was inactive.

On to `CCCCCCC=O`, for which the result in assay [2], in assay [10], in assay [3], in assay [4], in [5] and in [6] was inactive. The outcome in assay [7], in assay [8] and in assay [9] was inactive.

For the molecule `CC(C)CCCCCOC(=O)CS`, the result in [2], in [10], in [3], in assay [4], in assay [6] and in [7] was inactive. Besides, the molecule was called inactive in assay [8] and in assay [9].

Consider `CCc1cccc(C)c1N`, for which the molecule was called inactive in [2], in assay [10], in assay [3], in [4], in [5] and in assay [6]. The outcome in [7], in [8] and in assay [9] was inactive.

Consider `CC(=O)CCC1=C(C)CCCC1(C)C`, for which the outcome in [2], in assay [10], in assay [3], in assay [4], in [5] and in assay [6] was inactive. The call in [7], in assay [8] and in assay [9] was inactive.

With `Cc1ccc(C)c(OCCCC(C)(C)C(=O)O)c1`, the result in assay [2], in assay [10], in assay [3], in assay [4], in assay [5] and in [6] was inactive. Also, the molecule was called inactive in assay [7], in assay [8] and in assay [9].

`CC1CCC(C(C)(C)S)C(=O)C1` (stereo not given): the outcome in [2], in assay [10], in assay [3], in [4], in [5] and in assay [6] was inactive. For the same molecule, the outcome in [7], in assay [8] and in [9] was inactive.

Take `N#Cc1ccc(C(c2ccc(C#N)cc2)n2cncn2)cc1`: the result in assay [2], in assay [10], in [3], in assay [4], in assay [5] and in [6] was inactive. For the same molecule, the outcome in assay [7], in [8] and in assay [9] was inactive.

As to `CCN(CC)c1cccc(C)c1`, the molecule was classed as inactive in [2], in [10], in assay [3], in [4], in assay [5] and in [6]. Besides, the outcome in assay [7], in assay [8] and in assay [9] was inactive.

Regarding `C=C(C)C1CC=C(C)C(OC(C)=O)C1` (stereo not given), the outcome in assay [2], in assay [10], in assay [3], in [5], in [7] and in [8] was inactive. For the same molecule, the molecule was classed as inactive in assay [9].
